From PubChem BioAssay (EPA / NIEHS)
Inconclusive results are not listed. The source holds several records for some structures; these can differ, active in one and inactive in another. Active and inactive are the calls of the source. Rule for the calls, unless noted: active = hit-call score of the fitted dose curve at least 0.9, where 1 is the maximum; inactive = score below 0.9.

What was measured:
[1] = target: Estrogen-related receptor gamma (Homo sapiens) (UniProt P62508); assay: ATG_ERRg_TRANS: Attagene TRANS-FACTORIAL HepG2 Assay for human Estrogen-Related Receptor gamma (ERRg) (AID 2282977; active = hit-call score of the fitted dose curve at least 0.9, where 1 is the maximum;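 note: hits increase reporter signal over DMSO so potencies reflect activators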); conditions: HepG2 Attagene TRANS reporter, ERRg transactivation
Summary of the method: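 Transient HepG2 transfectants, 24 h compound exposure, GAL4-UAS reporter mRNA by RT-PCR/6-FAM labelling/capillary electrophoresis; positive direction vs DMSO.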

[2] = target: Oxysterols receptor LXR-alpha (Homo sapiens) (UniProt Q13133); assay: ATG_LXRa_TRANS: Attagene TRANS-FACTORIAL HepG2 Assay for human Liver X Receptor alpha (LXRa) (AID 2282980; active = hit-call score of the fitted dose curve at least 0.9, where 1 is the maximum); conditions: HepG2 Attagene TRANS reporter, LXRa transactivation
Summary of the method: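 In this multiplexed TRANS system, compounds act on HepG2 cells carrying GAL4-UAS reporter units and a receptor-GAL4 fusion for 24 h. Induced reporter RNA is amplified, fluorescently labelled and sized by capillary electrophoresis, with DMSO as baseline.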

[3] = ATG_M_06_TRANS: Attagene TRANS-FACTORIAL HepG2 Assay for M06 Transcription Factor (Internal Marker) (AID 2282983; active = hit-call score of the fitted dose curve at least 0.9, where 1 is the maximum); conditions: HepG2 Attagene TRANS M06 internal marker reporter
Summary of the method: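 Internal-marker background readout from a multiplexed TRANS reporter system in HepG2; 24 h dosing; mRNA induction quantified by RT-PCR plus capillary electrophoresis fluorescence; DMSO as negative control and baseline.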

[4] = target: Nuclear receptor subfamily 4 group A member 2 (Homo sapiens) (UniProt P43354); assay: ATG_NURR1_TRANS: Attagene TRANS-FACTORIAL HepG2 Assay for human Nuclear Receptor Related Protein 1 (NURR1) (AID 2282985; active = hit-call score of the fitted dose curve at least 0.9, where 1 is the maximum); conditions: HepG2 Attagene TRANS reporter, mRNA readout
Summary of the method: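 HepG2 / transient MRTU transfection / 24 h compound exposure / RT-PCR + CE fluorescence of reporter mRNA / gain-of-signal vs DMSO.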

[5] = target: Transcriptional activator Myb (Homo sapiens) (UniProt P10242); assay: ATG_Myb_CIS: Attagene CIS-FACTORIAL HepG2 Assay for human Myeloblastosis (Myb) Proto-Oncogene Transcription Factor (AID 2282986); conditions: HepG2 Attagene CIS-FACTORIAL Myb reporter transcription; actives raise or lower the signal
Summary of the method: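 Transiently transfected HepG2 cells carrying a multiplexed cis-promoter reporter set report endogenous Myb activity after 24 h compound exposure. Reporter mRNA is read by RT-PCR with capillary electrophoresis of fluorescent products, fitted bidirectionally against DMSO.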

[6] = ATG_NFI_CIS: Attagene CIS-FACTORIAL HepG2 Assay for human Nuclear Factor I (NFI) (AID 2282989); conditions: HepG2 cis-regulatory reporter, NFI response element transcription; actives raise or lower the signal
Summary of the method: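 Reporter transcription driven by endogenous transcription factors in HepG2 cells; 24 h treatment. Quantitation by labelled RT-PCR fragments on capillary electrophoresis, gain- or loss-of-signal relative to DMSO.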

[7] = target: Myc proto-oncogene protein (Homo sapiens) (UniProt P01106); assay: ATG_Myc_CIS: Attagene CIS-FACTORIAL HepG2 Assay for human Myelocytomatosis (Myc) Proto-Oncogene Transcription Factor (AID 2282990); conditions: HepG2, Attagene cis-reporter transcription factor activity; actives raise or lower the signal
Summary of the method: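 Read-out: fluorescent reporter mRNA fragments resolved by capillary electrophoresis after RT-PCR. Human HepG2 liver cells carried transfected cis-element reporter units and were dosed for 24 h. Gain or loss of signal fitted relative to DMSO baseline.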

[8] = ATG_NF_kB_CIS: Attagene CIS-FACTORIAL HepG2 Assay for human Nuclear Factor Kappa B (NF-kB) (AID 2282991); conditions: HepG2 Attagene cis-factorial NF-kB reporter mRNA; actives raise or lower the signal
Summary of the method: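 HepG2 cells transfected with cis-promoter-driven reporter units, so endogenous transcription factor activity is measured. Reporter mRNA quantified 24 h after dosing by RT-PCR and capillary electrophoresis, with bidirectional fitting against DMSO.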

[9] = ATG_NRF2_ARE_CIS: Attagene CIS-FACTORIAL HepG2 Assay for human Nuclear Factor Erythroid 2 Related Factor 2 (NFR2) response to Antioxidant Response Elements (ARE) (AID 2282992); conditions: HepG2 Attagene ARE/NRF2 reporter, transcription factor activity; actives raise or lower the signal;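 for AC50: reporter mRNA level measured by RT-PCR and capillary electrophoresis fluorescence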
Summary of the method: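 HepG2 cells transiently transfected with multiplexed cis-element reporter constructs, 24 h after chemical dosing; reporter mRNA quantified by RT-PCR, fluorescent primer extension, HpaI digestion and capillary electrophoresis. Bidirectional fit relative to DMSO.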

[10] = ATG_Oct_MLP_CIS: Attagene CIS-FACTORIAL HepG2 Assay for human Octamer-Binding Transcription Factor (Oct) (AID 2282993); conditions: HepG2 Attagene cis-factorial Oct reporter, mRNA; actives raise or lower the signal
Summary of the method: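 Transfected HepG2 cells, 24 h treatment. Reporter mRNA quantified by RT-PCR–capillary electrophoresis; bidirectional fitting against DMSO.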

[11] = target: Cellular tumor antigen p53 (Homo sapiens) (UniProt P04637); assay: ATG_p53_CIS: Attagene CIS-FACTORIAL HepG2 Assay for human p53 Transcription Factor (AID 2282994); conditions: HepG2 p53 cis-element reporter, Attagene mRNA; actives raise or lower the signal
Summary of the method: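 HepG2 cells transiently transfected with cis-regulated multiple reporter transcription units, dosed 24 h. Reporter mRNA measured by RT-PCR, 6-FAM primer extension, HpaI digestion and capillary electrophoresis; bidirectional fit relative to DMSO.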

[12] = target: Glucocorticoid receptor (Homo sapiens) (UniProt P04150); assay: ATG_GR_TRANS: Attagene TRANS-FACTORIAL HepG2 Assay for human Glucocorticoid Receptor (GR) (AID 2282978; active = hit-call score of the fitted dose curve at least 0.9, where 1 is the maximum;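 note: activators score as hits since higher reporter transcript over DMSO is fitted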); conditions: HepG2 Attagene TRANS GR reporter, mRNA transcription
Summary of the method: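 HepG2 cells transiently transfected with GAL4-UAS reporter units and exogenous GR-Gal4 chimera, dosed 24 h. Reporter mRNA by RT-PCR, FAM labeling, HpaI digest and capillary electrophoresis; gain-of-signal fit versus DMSO.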

[13] = target: Nuclear respiratory factor 1 (Homo sapiens) (UniProt Q16656); assay: ATG_NRF1_CIS: Attagene CIS-FACTORIAL HepG2 Assay for human Nuclear Respiratory Factor 1 (NRF1) Orphan Gene (AID 2282987); conditions: HepG2 NRF1 cis-element reporter, Attagene multiplex; actives raise or lower the signal
Summary of the method: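 HepG2 cells transiently transfected with multiple cis-regulated reporter units, exposed 24 h. Reporter mRNAs measured by RT-PCR, fluorescent labelling, HpaI digestion and capillary electrophoresis; bidirectional fitting against DMSO.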

[14] = target: Bile acid receptor (Homo sapiens) (UniProt Q96RI1); assay: ATG_FXR_TRANS: Attagene TRANS-FACTORIAL HepG2 Assay for Farnesoid X Receptor (FXR) (AID 2282979; active = hit-call score of the fitted dose curve at least 0.9, where 1 is the maximum;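 note: hits raise reporter mRNA above DMSO so AC50 marks FXR activation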); conditions: HepG2 Attagene TRANS FXR-GAL4 reporter transcription
Summary of the method: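 After 24 h chemical treatment of transfected HepG2 cells, GAL4-UAS reporter transcripts driven by an exogenous FXR-GAL4 fusion were measured by RT-PCR and capillary electrophoresis. Increases over DMSO were fitted.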

[15] = target: Oxysterols receptor LXR-beta (Homo sapiens) (UniProt P55055); assay: ATG_LXRb_TRANS: Attagene TRANS-FACTORIAL HepG2 Assay for human Liver X Receptor beta (LXRb) (AID 2282981; active = hit-call score of the fitted dose curve at least 0.9, where 1 is the maximum); conditions: HepG2 Attagene TRANS GAL4-LXRb reporter, mRNA
Summary of the method: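 Gain-of-signal mRNA reporter endpoint, DMSO as negative control. Transiently transfected HepG2 cells carrying the NR-Gal4 chimera and GAL4-UAS reporter units were treated 24 h; transcripts quantified by RT-PCR and capillary electrophoresis fluorescence.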

[16] = target: Hepatocyte nuclear factor 4-alpha (Homo sapiens) (UniProt P41235); assay: ATG_HNF4a_TRANS: Attagene TRANS-FACTORIAL HepG2 Assay for human Hepatocyte Nuclear Factor 4 alpha (HNF4a) (AID 2282982; active = hit-call score of the fitted dose curve at least 0.9, where 1 is the maximum); conditions: HepG2 HNF4a transactivation reporter, mRNA readout
Summary of the method: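 Gain-of-signal mRNA induction, relative to DMSO vehicle, was read after 24 h compound treatment of HepG2 cells bearing transfected GAL4-UAS reporters. Detection used RT-PCR, 6-FAM primer extension and capillary electrophoresis.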

[17] = BSK_3C_TissueFactor: BioMAP Diversity Plus: 3C Assay for Tissue Factor Biomarker Activity (AID 2282997); conditions: BioMAP 3C HUVEC, tissue factor biomarker readout; actives raise or lower the signal
Summary of the method: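 Endothelial monolayers (human umbilical vein, primary) are dosed, incubated 24 h, and assayed for Tissue Factor by ELISA; DMSO serves as negative control for bidirectional fitting.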

[18] = BSK_3C_uPAR: BioMAP Diversity Plus: 3C Assay for Urokinase-type plasminogen activator receptor (uPAR) Biomarker Activity (AID 2282998); conditions: BioMAP 3C HUVEC, uPAR biomarker ELISA; actives raise or lower the signal
Summary of the method: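 Readout: ELISA for surface uPAR. System: human umbilical vein endothelial primary cells, 24 h after chemical exposure. Analysis: bidirectional fit, DMSO baseline.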

[19] = BSK_3C_VCAM1: BioMAP Diversity Plus: 3C Assay for Vascular cell adhesion molecule 1 (VCAM1) Biomarker Activity (AID 2282999); conditions: BioMAP 3C HUVEC, VCAM1 ELISA, cytokine-stimulated; actives raise or lower the signal
Summary of the method: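 Human umbilical vein endothelial cells (3C system), biomarker read by ELISA 24 h after dosing; bidirectional fit against DMSO baseline. Cytotoxicity tracked by SRB total-protein staining in parallel cultures at biomarker time.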

[20] = ATG_M_32_TRANS: Attagene TRANS-FACTORIAL HepG2 Assay for M32 Transcription Factor (Internal Marker) (AID 2282984; active = hit-call score of the fitted dose curve at least 0.9, where 1 is the maximum;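 note: transcript level of a background control reporter unit measured by RT-PCR and capillary electrophoresis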); conditions: HepG2 Attagene TRANS M32 internal marker reporter
Summary of the method: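 Capillary electrophoresis of 6-FAM-labelled reporter fragments gives the signal; data fitted for gain over DMSO negative control. Source: HepG2 cells bearing transient multiple reporter transcription units, 24 h exposure.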

Measured: AC50

Chain of Oxysterols receptor LXR-beta (Homo sapiens) (P55055 whole entry, looked up, the tested form may be a part): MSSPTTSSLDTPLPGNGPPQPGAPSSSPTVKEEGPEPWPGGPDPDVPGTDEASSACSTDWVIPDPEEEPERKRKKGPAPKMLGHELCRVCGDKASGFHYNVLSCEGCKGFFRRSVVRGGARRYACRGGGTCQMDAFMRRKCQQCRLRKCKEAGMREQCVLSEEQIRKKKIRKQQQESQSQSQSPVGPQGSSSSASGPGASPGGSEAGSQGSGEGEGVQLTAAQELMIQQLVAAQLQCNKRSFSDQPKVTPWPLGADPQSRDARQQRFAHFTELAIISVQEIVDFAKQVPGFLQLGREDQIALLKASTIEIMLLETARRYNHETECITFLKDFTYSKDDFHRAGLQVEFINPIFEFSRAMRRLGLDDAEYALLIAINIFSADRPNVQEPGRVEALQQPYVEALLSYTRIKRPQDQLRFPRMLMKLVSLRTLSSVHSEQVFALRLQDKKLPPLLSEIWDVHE
Chain of Nuclear receptor subfamily 4 group A member 2 (Homo sapiens) (P43354 whole entry, looked up): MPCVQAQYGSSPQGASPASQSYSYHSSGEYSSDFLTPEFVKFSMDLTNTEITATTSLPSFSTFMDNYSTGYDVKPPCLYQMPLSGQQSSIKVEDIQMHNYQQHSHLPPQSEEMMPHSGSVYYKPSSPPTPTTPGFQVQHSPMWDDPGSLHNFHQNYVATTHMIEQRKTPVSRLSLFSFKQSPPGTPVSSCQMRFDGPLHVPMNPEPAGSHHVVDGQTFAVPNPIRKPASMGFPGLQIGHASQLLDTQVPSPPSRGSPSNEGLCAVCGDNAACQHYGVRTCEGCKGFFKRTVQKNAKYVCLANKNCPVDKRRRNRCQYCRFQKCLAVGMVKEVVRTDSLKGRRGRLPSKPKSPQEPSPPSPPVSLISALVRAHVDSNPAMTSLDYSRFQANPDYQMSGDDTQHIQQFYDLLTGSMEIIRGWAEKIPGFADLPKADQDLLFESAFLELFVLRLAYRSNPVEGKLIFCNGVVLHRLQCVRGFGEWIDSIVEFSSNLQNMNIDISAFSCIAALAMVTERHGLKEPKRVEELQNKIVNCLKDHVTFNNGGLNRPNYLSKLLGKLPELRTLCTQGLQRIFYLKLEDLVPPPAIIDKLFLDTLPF
Chain of Myc proto-oncogene protein (Homo sapiens) (P01106 whole entry, looked up, the tested form may be a part): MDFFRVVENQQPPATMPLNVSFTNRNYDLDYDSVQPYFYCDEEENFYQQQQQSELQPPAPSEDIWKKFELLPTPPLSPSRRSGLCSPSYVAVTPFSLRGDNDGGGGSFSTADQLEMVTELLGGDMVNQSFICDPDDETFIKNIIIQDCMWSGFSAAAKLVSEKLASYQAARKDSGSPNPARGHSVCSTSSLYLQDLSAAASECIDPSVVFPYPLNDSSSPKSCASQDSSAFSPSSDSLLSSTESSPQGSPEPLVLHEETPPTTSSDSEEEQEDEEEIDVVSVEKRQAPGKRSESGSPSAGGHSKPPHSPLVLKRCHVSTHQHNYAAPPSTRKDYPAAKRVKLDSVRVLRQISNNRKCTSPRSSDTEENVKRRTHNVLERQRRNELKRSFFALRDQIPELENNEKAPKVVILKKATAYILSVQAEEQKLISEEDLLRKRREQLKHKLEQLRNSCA
Chain of Cellular tumor antigen p53 (Homo sapiens) (P04637 whole entry, looked up): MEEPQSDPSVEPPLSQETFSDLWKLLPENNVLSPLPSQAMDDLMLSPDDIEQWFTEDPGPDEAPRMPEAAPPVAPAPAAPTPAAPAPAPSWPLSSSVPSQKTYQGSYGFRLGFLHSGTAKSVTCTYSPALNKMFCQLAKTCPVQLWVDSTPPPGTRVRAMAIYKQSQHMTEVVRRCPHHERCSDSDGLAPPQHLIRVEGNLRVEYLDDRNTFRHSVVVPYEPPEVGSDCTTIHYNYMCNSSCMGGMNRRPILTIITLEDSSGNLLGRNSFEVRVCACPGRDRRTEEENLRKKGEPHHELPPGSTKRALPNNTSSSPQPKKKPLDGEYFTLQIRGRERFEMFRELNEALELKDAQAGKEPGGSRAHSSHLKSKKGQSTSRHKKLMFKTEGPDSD
Chain of Bile acid receptor (Homo sapiens) (Q96RI1 whole entry, looked up, the tested form may be a part): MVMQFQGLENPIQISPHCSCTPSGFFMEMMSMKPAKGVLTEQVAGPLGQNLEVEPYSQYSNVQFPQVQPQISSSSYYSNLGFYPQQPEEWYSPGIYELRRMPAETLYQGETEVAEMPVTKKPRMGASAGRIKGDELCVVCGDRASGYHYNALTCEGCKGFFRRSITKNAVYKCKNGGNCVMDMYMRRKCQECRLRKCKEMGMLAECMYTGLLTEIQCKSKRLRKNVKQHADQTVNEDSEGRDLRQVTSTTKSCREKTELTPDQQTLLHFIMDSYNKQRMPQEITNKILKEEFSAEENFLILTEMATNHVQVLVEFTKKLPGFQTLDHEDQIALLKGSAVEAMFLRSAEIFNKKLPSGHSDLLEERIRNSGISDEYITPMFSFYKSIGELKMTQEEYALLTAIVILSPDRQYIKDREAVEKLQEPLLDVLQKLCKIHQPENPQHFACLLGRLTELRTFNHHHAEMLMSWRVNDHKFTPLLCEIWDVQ
Chain of Glucocorticoid receptor (Homo sapiens) (P04150 whole entry, looked up, the tested form may be a part): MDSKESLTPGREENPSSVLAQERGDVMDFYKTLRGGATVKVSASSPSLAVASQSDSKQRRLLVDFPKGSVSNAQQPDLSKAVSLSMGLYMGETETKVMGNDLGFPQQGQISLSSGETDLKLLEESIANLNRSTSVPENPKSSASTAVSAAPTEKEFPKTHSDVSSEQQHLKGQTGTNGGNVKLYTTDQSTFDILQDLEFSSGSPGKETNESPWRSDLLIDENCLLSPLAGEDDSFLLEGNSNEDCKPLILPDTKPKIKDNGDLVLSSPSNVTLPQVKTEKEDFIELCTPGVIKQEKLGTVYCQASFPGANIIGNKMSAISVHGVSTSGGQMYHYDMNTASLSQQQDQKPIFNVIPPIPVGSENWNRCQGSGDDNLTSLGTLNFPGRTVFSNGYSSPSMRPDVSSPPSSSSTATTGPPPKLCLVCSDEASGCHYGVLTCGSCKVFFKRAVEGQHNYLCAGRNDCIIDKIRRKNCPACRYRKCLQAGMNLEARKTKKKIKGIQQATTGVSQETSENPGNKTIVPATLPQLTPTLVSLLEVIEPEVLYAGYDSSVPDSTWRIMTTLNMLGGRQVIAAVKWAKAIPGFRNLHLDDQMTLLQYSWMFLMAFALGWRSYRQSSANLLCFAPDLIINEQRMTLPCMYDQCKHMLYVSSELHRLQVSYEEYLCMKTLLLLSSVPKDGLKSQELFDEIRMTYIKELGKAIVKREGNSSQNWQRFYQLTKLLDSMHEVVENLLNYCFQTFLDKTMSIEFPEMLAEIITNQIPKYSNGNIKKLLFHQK
Chain of Hepatocyte nuclear factor 4-alpha (Homo sapiens) (P41235 whole entry, looked up, the tested form may be a part): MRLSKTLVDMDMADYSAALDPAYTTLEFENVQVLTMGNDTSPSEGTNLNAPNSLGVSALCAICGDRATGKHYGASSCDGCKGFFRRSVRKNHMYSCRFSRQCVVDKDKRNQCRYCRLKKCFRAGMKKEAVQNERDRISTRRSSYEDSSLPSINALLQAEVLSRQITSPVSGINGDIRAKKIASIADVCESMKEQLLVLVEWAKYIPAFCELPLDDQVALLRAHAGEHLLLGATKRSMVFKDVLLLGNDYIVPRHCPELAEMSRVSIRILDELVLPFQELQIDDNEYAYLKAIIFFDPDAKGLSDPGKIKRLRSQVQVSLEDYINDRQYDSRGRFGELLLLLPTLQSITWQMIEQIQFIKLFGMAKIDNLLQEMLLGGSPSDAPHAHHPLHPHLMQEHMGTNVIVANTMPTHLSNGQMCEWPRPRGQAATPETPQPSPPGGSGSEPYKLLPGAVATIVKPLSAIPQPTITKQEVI
Chain of Oxysterols receptor LXR-alpha (Homo sapiens) (Q13133 whole entry, looked up, the tested form may be a part): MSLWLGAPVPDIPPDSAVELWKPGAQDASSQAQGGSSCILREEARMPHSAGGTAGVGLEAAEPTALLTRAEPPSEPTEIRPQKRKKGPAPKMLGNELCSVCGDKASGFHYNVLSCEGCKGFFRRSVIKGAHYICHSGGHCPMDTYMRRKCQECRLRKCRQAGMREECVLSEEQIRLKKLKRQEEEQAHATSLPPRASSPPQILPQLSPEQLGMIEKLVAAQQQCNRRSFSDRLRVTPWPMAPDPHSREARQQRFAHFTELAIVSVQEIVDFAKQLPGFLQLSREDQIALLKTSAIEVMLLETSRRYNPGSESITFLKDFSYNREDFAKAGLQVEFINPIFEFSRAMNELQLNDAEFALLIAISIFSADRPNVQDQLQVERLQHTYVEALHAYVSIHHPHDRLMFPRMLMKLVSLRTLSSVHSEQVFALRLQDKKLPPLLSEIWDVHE
Chain of Nuclear respiratory factor 1 (Homo sapiens) (Q16656 whole entry, looked up): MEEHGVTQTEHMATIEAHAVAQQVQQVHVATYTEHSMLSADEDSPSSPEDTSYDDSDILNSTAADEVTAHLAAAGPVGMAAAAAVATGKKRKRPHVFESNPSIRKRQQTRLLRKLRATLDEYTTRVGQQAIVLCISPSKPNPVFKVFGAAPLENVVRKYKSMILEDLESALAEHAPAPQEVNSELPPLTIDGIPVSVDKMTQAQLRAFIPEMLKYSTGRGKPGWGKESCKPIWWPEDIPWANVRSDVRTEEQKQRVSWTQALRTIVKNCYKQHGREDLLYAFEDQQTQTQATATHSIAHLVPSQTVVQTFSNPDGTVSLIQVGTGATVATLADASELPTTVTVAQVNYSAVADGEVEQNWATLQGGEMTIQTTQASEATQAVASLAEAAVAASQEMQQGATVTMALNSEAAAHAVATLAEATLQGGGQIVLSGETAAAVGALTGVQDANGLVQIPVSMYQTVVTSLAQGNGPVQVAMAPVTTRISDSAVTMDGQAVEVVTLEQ

Cc1cc(N)n(-c2ccccc2)n1
inactive: [1] | [2] | [3] | [4] | [5] | [6] | [7] | [8] | [9] | [10] | [11]

Cc1cccc(O)c1
not listed: [2] | [14] | [15] | [16] | [17] | [18] | [19] | [20]
inactive: all other assays above

O=S1(=O)CC(Cl)(Cl)C(Cl)(Cl)C1
active: [9] 0.485 µM | [11] 2.67 µM | [17] 0.556 µM | [18] 0.695 µM | [19] 0.618 µM
not listed: [3] | [20]
inactive: all other assays above

C[C@]12CC[C@@H]3c4ccc(O)cc4CC[C@H]3[C@@H]1CC[C@@H]2O
inactive: [1] | [12] | [2] | [16] | [3] | [20] | [4] | [5] | [6] | [7] | [9] | [10] | [19]
active: [6] 146 µM | [17] 20 µM | [18] 11.9 µM

CCCCC1CCCCC(=O)O1 (stereo not drawn)
inactive: [1] | [12] | [16] | [3] | [5] | [13] | [7] | [8] | [9] | [10] | [11]

COc1ccc2[nH]cc(CCNC(C)=O)c2c1
not listed: [11] | [13] | [14] | [17] | [18] | [19]
inactive: all other assays above

Cc1cccc(C)c1
inactive: [1] | [12] | [2] | [3] | [4] | [5] | [13] | [6] | [7] | [9] | [10]

CCCCOCCOCCOCCO
not listed: [3] | [12] | [14] | [17] | [18] | [19]
inactive: all other assays above

O=C1CCC(=O)N1
not listed: [7] | [13] | [15] | [16] | [17] | [18] | [19]
inactive: all other assays above

Nc1ccc(O)c(N)c1
inactive: [1] | [2] | [15] | [20] | [4] | [5] | [13] | [6] | [10]
active: [9] 43.9 µM

CC(C)OB(OC(C)C)OC(C)C
not listed: [2] | [3] | [15] | [17] | [18] | [19]
inactive: all other assays above

C=COCC1CCC(COC=C)CC1 (stereo not drawn)
active: [9] 179 µM
not listed: [3] | [8] | [14] | [15] | [16] | [17] | [18] | [19]
inactive: all other assays above

ClCCOCCOCCCl
active: [9] 54.7 µM
not listed: [2] | [8] | [12] | [14] | [17] | [18] | [19] | [20]
inactive: all other assays above

CCOc1ccc(NC(C)=O)cc1
inactive: [1] | [12] | [2] | [16] | [20] | [5] | [13] | [6] | [9] | [10] | [11]

CN1CCc2cccc3c2[C@H]1Cc1ccc(O)c(O)c1-3
active: [13] 3.59 µM | [9] 5.05 µM
not listed: [4] | [8] | [17] | [18] | [19] | [20]
inactive: all other assays above

CCC(C)(C)C1CCC(=O)CC1
inactive: [1] | [15] | [3] | [5] | [13] | [7] | [8] | [9] | [10] | [11]

CCCCCCCCCO
inactive: [1] | [12] | [14] | [2] | [15] | [5] | [7] | [10] | [11]

O=C(O)CS
not listed: [2] | [11] | [14] | [15] | [17] | [18] | [19] | [20]
inactive: all other assays above

CC(=O)N(C)C
inactive: [1] | [12] | [5] | [10]

CCOCC(C)O (stereo not drawn)
not listed: [3] | [8] | [11] | [12] | [14] | [17] | [18] | [19]
inactive: all other assays above

O=C(O)c1ccc(C(=O)O)c(C(=O)O)c1
not listed: [11] | [14] | [15] | [16] | [17] | [18] | [19]
inactive: all other assays above
